Compound activity (PubChem)
Only some compounds are listed: those with a hit (about 2.2% of all), similar ones and a draw of the others.
IL-2 act = activators of IL-2; IL-2 activation reporter assay, cell-based qHTS; stimulated with anti-CD3/CD4/CD28 beads; in transgenic mouse T cells; activation, % (series mostly up to about 46 µM); 360,000 tested, 0.065% active; AID 652025; in the data active = activation above about 50%; inconclusive = mostly about 30% to 49%; note: 0% is about no effect
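Unstimulated transgenic mouse T cells, 750 per well, received compound and, after 60 minutes, anti-CD3/anti-CD4 bead plus anti-CD28 stimulation. EGFP and DsRed were quantified after 18 hours.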
TrxR1 substrate = is turned over as a substrate by rat TrxR1. Potency, µM (highest dose often 114 µM), inactives show top-dose activity change, negative = substrate turnover. purified TrxR1 substrate turnover, NADPH consumption readout. 390,000 tested, 0.01% active. AID 588456; note: potency is the fitted concentration of half-maximal effect; % is set by controls: 0 for no effect and ±100 for the full control effect; nearly all actives have a fitted effect of over 50% in size
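Rat TrxR1, dispensed at 90 nM, was prereduced with 400 uM NADPH (final) for 5 min at ~22 deg C, then incubated with compound 15 min before 400 uM selenite. A first-read NADPH fluorescence drop versus no-compound background flagged substrates.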
Giardia kill = Giardia lamblia killing; Giardia lamblia trophozoite viability; activity change, % at 7.66 µM, hits read low; 340,000 tested, 0.15% active; AID 540267; in the data active = activity change below about -80%; inconclusive = between about -30% and that limit;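 note: parasites exposed to compound for two days anaerobically before the ATP read; % is set by controls: 0 for no effect and ±100 for the full control effect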
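Giardia trophozoites, 100 cells per well, were exposed to compounds for 48 hrs at 37 deg C under anaerobic conditions; viability was then read as ATP content by bioluminescence after 15-30 min at room temperature.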
TrxR1 inh = inhibitors of rat thioredoxin reductase 1. O89049. recombinant rTrxR1, NADPH fluorescence consumption, selenite substrate. Potency, µM (highest dose often 114 µM), without a hit: top-dose activity change, negative = inhibition, most hits filed as inhibitors. 390,000 tested, 1% active; note: potency is the fitted concentration of half-maximal effect; % is set by controls: 0 for no effect and ±100 for the full control effect; nearly all actives have a fitted effect of over 65% in size
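Rat TrxR1 (90 nM in the dispensed reagent) was pre-reduced with 400 uM NADPH for 5 min at room temperature, then incubated with compound for 15 min. After 400 uM selenite was added, NADPH fluorescence (Ex 340/Em 450 nm) was followed for 8 min.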
IDH1 R132H inh = human IDH1 R132H inhibition | IDH1-R132H enzyme, NADPH consumption, diaphorase/resazurin fluorescence | O75874 | 390,000 tested, 0.093% active | Potency, µM (series often up to 76.6 µM), inactives show top-dose activity change, negative = inhibition, usual class: inhibitors; note: potency is the fitted concentration of half-maximal effect; % is set by controls: 0 for no effect and ±100 for the full control effect; nearly all actives have a fitted effect of over 65% in size
Target sequence (O75874 whole entry R132H, stated change not applied): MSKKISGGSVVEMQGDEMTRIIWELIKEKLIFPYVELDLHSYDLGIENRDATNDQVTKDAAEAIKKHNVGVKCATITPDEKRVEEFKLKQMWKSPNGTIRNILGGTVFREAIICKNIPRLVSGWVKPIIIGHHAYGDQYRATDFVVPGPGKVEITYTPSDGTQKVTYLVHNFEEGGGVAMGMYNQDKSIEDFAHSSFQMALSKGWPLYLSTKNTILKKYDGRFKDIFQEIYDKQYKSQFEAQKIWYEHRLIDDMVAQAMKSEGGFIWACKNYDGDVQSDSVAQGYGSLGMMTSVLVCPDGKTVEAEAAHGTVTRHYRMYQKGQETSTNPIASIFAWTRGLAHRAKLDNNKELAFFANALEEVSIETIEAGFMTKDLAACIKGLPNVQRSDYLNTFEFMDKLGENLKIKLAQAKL
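IDH1-R132H (0.5 ug/mL) preincubated 30 min with compound, then NADPH (0.016 mM) and alpha-KG (2 mM) added; 80 min at RT, pH 7.5. Remaining NADPH coupled via diaphorase/resazurin to fluorescence (540/590 nm); concentration-response curves normalized to no-enzyme control.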
BRCA1 expr up = increases BRCA1 expression. MCF7-BRCA1-FFLuc reporter, luminescence, 48 h; response scale: scaled: vehicle 0%, 10 µM genistein 100%. Potency, µM (doses to about 46.1 µM), without a hit: at the top dose activation, usual class: activators. 380,000 tested, 1.1% active. AID 624202; note: potency is the fitted concentration of half-maximal effect; nearly all actives have a fitted effect of over 80% in size
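First, MCF7-BRCA1-FFLuc cells (2000/well) attach for 2 h; next, compounds are pin-added and incubated 48 h at 37 °C; finally, luciferase reagent is added and luminescence read after 15 min.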
Numbers without * were called inactive; ? = inconclusive; nt = no result given; [ ] = another dose, or the depositor's remark. Unless noted, calls come from the whole dose curve; as a rule, active = well fitted curve in the direction sought with a large enough effect; inconclusive = small, poorly fitted or top-dose-only effect, or another doubt; inactive = no such curve, though single readings can be large; an effect the other way counts as inactive or inconclusive.

SMILES	IL-2 act	TrxR1 substrate	Giardia kill	TrxR1 inh	IDH1 R132H inh	BRCA1 expr up
Cc1cc(NC(=O)c2ccc([N+](=O)[O-])o2)ccc1NC(=O)c1ccco1	0	-15%	-94*	?	1%	-100%
Nc1c(Cl)cc(C2=NCCn3c2c2ccccc2[n+]3[O-])cc1Cl	0	9%[57.1 µM]	?	11%[57.1 µM]	6%	-10%
COc1cccc2[nH]c(=O)c(-c3ccccc3)cc12	-4	23%	-3	?	8%	3.2µM*
COc1ccc(C)cc1-n1nnc(S(=O)(=O)c2ccc(C)cc2)c1C	nt	-6%	nt	13%	1%	nt
COC(=O)c1sc(-c2ccccc2)cc1NC(=O)c1cccc(F)c1	nt	4%	nt	18%	1%	nt
CC1(C)CC(=O)c2cnc(N3CCc4ccccc4C3)nc2C1	-2	1%[57.1 µM]	-10	6%	0%	7.1µM*
COC(=O)C1=C[C@@H](C(=O)OC)C2C3=C(C(=O)[C@@]2(C)NC(=O)c2ccccc2)[C@H](c2ccccc2)[C@@H]2C(=O)N(c4ccccc4)C(=O)[C@@H]2[C@@H]3C1 (stereo not given in full)	nt	-4%	-11	6%	nt	nt
CCOc1cccc(C(=O)NC(=S)Nc2ccc(N3CCN(CC)CC3)cc2)c1	-1	-10%[57.1 µM]	-4	-51%	6%	3%
COc1ccc(C2=CC3=C(Br)C(=O)C(C)(OC(=O)c4ccc(Cl)nc4)C(=O)C3=CO2)cc1 (stereo not given)	22	8%	6	13µM*	7%	46%
CCOc1ccccc1-c1noc(CSc2nnc(-c3ccncc3)n2-c2ccc(F)cc2)n1	nt	-1%	nt	6%	-3%	nt
O=C(Nc1ccc2[nH]ccc2c1)c1ccc(F)cc1	0	-8%	-83*	16%	0%	?
Cc1ccc(NC(=O)CSc2ccc(-c3ccco3)nn2)c(C)c1	-2	-2%	-9	?	-3%	2%
NC(=O)c1ccccc1NC(=S)NC(=O)c1ccc(Br)o1	5	-9%	-27	25µM*	3%	-36%
Cc1cnc(NC(=O)CSc2nnc(-c3ccccc3)o2)s1	1	-4%	?	-5%	-7%	4µM*
Cn1c(=O)c2c(-c3ccccc3Br)n(C(C)(C)C)cc2n(C)c1=O	nt	-9%	nt	2%	-7%	4%
Cc1cc(C(=O)NNC(=O)/C=C/c2ccco2)c(C)o1	-2	4%	20	2.8µM*	0%	3%
NC(=O)c1c(NC(=O)c2cnccn2)sc2c1CCCC2	1	0%	22	10%[57.1 µM]	-1%	7.9µM*
CC1CC(C)CN(C(=O)c2cc3ccccc3o2)C1 (stereo not given)	-1	1%	-29	7%	0%	-11%
C=C1CCN(C(CC(C)C)C(=O)NCc2ccc(Cl)c(Cl)c2)S(=O)(=O)c2ccccc21 (stereo not given)	nt	-9%	2	6%	nt	nt
CN1CCCc2cc(/C=C/c3ccnc4ccccc34)ccc21	nt	-1%	nt	-16%	nt	nt
COc1ccc(CCN2C(=O)CN(Cc3ccccc3)CC2=O)cc1OC	0	-3%	1	-9%	-1%	11%
C/C(=N\Nc1ccc(Cl)c(C(=O)O)c1)c1cccs1	-2	-3%	-21	14%	0%	13µM*
CCCCN1C(=O)/C(=C2/Sc3ccc(OC)cc3N2CC)SC1=S	118*	-2%	-17	-19%	-7%	0%
CN(c1ccccc1)S(=O)(=O)c1cccc(NC(=O)c2cc3ccccc3oc2=O)c1	-1	0%	0	18%	20%	11µM*
Cc1cccc(/C=C/c2ccccc2)n1	nt	1%[57.1 µM]	nt	-6%[57.1 µM]	nt	nt
COc1ccc(CCN2C(=O)C=CC2=O)cc1OC	0	6%	9	0.63µM*	3%	-83%
C=CCOc1ccc(/C(O)=C2/C(=O)C(=O)N(CCCN3CCOCC3)C2c2ccccc2)cc1 (stereo not given)	0	-7%	9	25µM*	0%	12%
O=C(/C=C/c1ccco1)NCc1ccc2c(c1)OCO2	2	2%	16	35µM*	0%	1%
CCOC(=O)CNCCC(=O)c1ccc(Br)cc1	-1	-3%	-3	0.28µM*	-1%	-6%
